Test results taken from PubChem BioAssay (NCI).
Compounds without any hit were thinned out: in the full panel of roughly 79,000, 15% have a hit. Activity calls are given as the source filed them. No stated cut-off is given here; in the data, active means growth inhibition above about 70%; inactive means the rest.

Experiments:
[1] = NCI Yeast Anticancer Drug Screen. Data for the rad52 strain (AID 147);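 further: 0% = growth of vehicle-treated control cultures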; settings: S. cerevisiae rad52 mutant growth inhibition, active compounds read high
In short: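 Genetically altered yeast (DNA damage repair defect) treated with compound; inhibition calculated relative to vehicle.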

[2] = NCI Yeast Anticancer Drug Screen. Data for the wt1 strain (AID 149);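 further: 0% = growth of vehicle-treated wt1 cultures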; settings: S. cerevisiae wt1 strain (SPY 50644) growth inhibition, active compounds read high
In short: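 Readout: yeast growth inhibition, normalised to vehicle controls, in the wt1 strain exposed to test compounds.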

[3] = NCI Yeast Anticancer Drug Screen. Data for the rad50EPP+ strain (AID 151);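 further: 0% = growth of vehicle-treated control cultures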; settings: S. cerevisiae rad50 mutant strain, active compounds read high
In short: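 Strain rad50EPP+; compound exposure; % growth inhibition vs vehicle.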

[4] = NCI Yeast Anticancer Drug Screen. Data for the mgt1 strain (AID 153); settings: S. cerevisiae mgt1 mutant growth inhibition, active compounds read high
In short: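 Read-out: yeast growth inhibition vs vehicle control. Strain mgt1, drawn from a panel altered in DNA damage repair or cell cycle control.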

[5] = NCI Yeast Anticancer Drug Screen. Data for the rad50 strain (AID 155);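 further: 0% = growth of vehicle-only cultures of the same strain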; settings: S. cerevisiae rad50 strain growth inhibition, active compounds read high
In short: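 Compounds were tested on a yeast strain with an engineered DNA damage repair alteration; the reported value is growth inhibition normalised to vehicle treatment.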

[6] = NCI Yeast Anticancer Drug Screen. Data for the mec2-1 strain (AID 157); settings: S. cerevisiae mec2-1 strain, active compounds read high
In short: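 Cells of the genetically defined mec2-1 yeast strain are incubated with test compound. Inhibition of growth is calculated against vehicle-treated controls.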

[7] = NCI Yeast Anticancer Drug Screen. Data for the rad14 strain (AID 159);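 further: 0% = growth of vehicle-treated control cultures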; settings: S. cerevisiae rad14 strain growth inhibition, active compounds read high
In short: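 Compound-treated yeast with a defined DNA-repair lesion; growth inhibition normalised to vehicle-treated cultures.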

[8] = NCI Yeast Anticancer Drug Screen. Data for the sgs1 mgt1 strain (AID 161);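 further: 0% = growth of cultures given vehicle only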; settings: S. cerevisiae sgs1 mgt1 strain, active compounds read high
In short: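 Test agents were incubated with a DNA-repair-mutant yeast strain. Growth was then read and compared against vehicle-treated controls.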

[9] = NCI Yeast Anticancer Drug Screen. Data for the CLN2oe strain (AID 163);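 further: 0% = growth of vehicle-only control cultures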; settings: S. cerevisiae CLN2oe strain, active compounds read high
In short: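 Strain altered in cell-cycle control, incubated with compound; growth compared to solvent-treated controls.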

[10] = NCI Yeast Anticancer Drug Screen. Data for the cln2 rad14 strain (AID 165);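 further: 0% = growth equal to vehicle treated cultures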; settings: S. cerevisiae cln2 rad14 strain, active compounds read high
In short: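 The screen exposed genetically defined yeast (cln2 rad14) to test compounds and scored growth inhibition relative to vehicle-treated controls.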

[11] = NCI Yeast Anticancer Drug Screen. Data for the bub3 strain (AID 167); settings: S. cerevisiae bub3 mutant strain, active compounds read high
In short: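 Growth of a checkpoint-deficient yeast mutant is measured after compound exposure. Values represent inhibition relative to vehicle.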

[12] = NCI Yeast Anticancer Drug Screen. Data for the wt2 strain (AID 169);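 further: 0% = growth of vehicle-treated yeast cultures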; settings: S. cerevisiae wt2 strain growth inhibition, active compounds read high
In short: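 Steps: yeast strain treated with compound; growth recorded; inhibition calculated relative to cultures given vehicle alone.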

[13] = NCI Yeast Anticancer Drug Screen. Data for the mlh1 strain (AID 171);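 further: 0% = growth of vehicle-treated control cultures of the same strain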; settings: S. cerevisiae mlh1 strain growth inhibition, active compounds read high
In short: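 Yeast screen: mutant strain plus compound, growth scored against vehicle control wells.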

[14] = NCI Yeast Anticancer Drug Screen. Data for the sgs1 strain (AID 173);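 further: 0% = growth of vehicle-only control cultures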; settings: S. cerevisiae sgs1 mutant, active compounds read high
In short: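 Inhibition of yeast growth served as the measure. The mutant strain was treated with each compound, and growth was normalised to cultures receiving vehicle alone.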

[15] = NCI Yeast Anticancer Drug Screen. Data for the mlh1 rad18 strain (AID 175); settings: S. cerevisiae mlh1 rad18 strain growth inhibition, active compounds read high
In short: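 Compound-treated yeast growth, normalised to vehicle controls. Strain bears defined DNA repair mutations.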

[16] = NCI Yeast Anticancer Drug Screen. Data for the rad18 strain (AID 177); settings: S. cerevisiae rad18 mutant growth inhibition, active compounds read high
In short: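 Inhibition values reflect reduced yeast growth compared with vehicle-treated controls, using a strain engineered with a DNA damage repair defect.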

[17] = at 5.0 µM (retest, dose inferred, filed as 0.5)
[18] = at 50.0 µM (retest, dose inferred, filed as 5.0)

Measured: growth inhibition

O=C(/C=C(\c1ccccc1)N1CC1)c1ccccc1
inactive: [1]; at 1.2 µM -5% | [1]; at 3.7 µM -10% | [1]; at 11.0 µM -2% | [1]; at 33.0 µM 8% | [2]; at 1.2 µM -5% | [2]; at 3.7 µM -4% | [2]; at 11.0 µM -5% | [2]; at 33.0 µM 0% | [3]; at 1.2 µM 2% | [3]; at 3.7 µM 17% | [3]; at 11.0 µM 50% | [4]; at 1.2 µM -2% | [4]; at 3.7 µM -4% | [4]; at 11.0 µM -4% | [4]; at 33.0 µM 19% | [5]; at 1.2 µM -13% | [5]; at 3.7 µM -7% | [5]; [17] -140% | [5]; at 11.0 µM 8% | [5]; at 33.0 µM 33% | [5]; at 50.0 µM 62.5% | [6]; at 1.2 µM 2% | [6]; at 3.7 µM 1% | [6]; [17] -46% | [6]; at 11.0 µM 12% | [6]; at 33.0 µM -1% | [6]; [18] 28% | [6]; at 50.0 µM 59.8% | [7]; at 1.2 µM -4% | [7]; at 3.7 µM -1% | [7]; at 11.0 µM 3% | [7]; at 33.0 µM 40% | [8]; [17] -58% | [8]; [18] 47% | [8]; at 50.0 µM 17.2% | [9]; at 1.2 µM 4% | [9]; at 3.7 µM 1% | [9]; at 11.0 µM 0% | [9]; at 33.0 µM 0% | [10]; [17] -63% | [10]; [18] 12% | [10]; at 50.0 µM 0.55% | [11]; at 1.2 µM -7% | [11]; at 3.7 µM 0% | [11]; [17] -62% | [11]; at 11.0 µM 8% | [11]; at 33.0 µM 21% | [11]; [18] 54% | [11]; at 50.0 µM 63.9% | [12]; at 1.2 µM 0% | [12]; at 3.7 µM 0% | [12]; at 11.0 µM 1% | [12]; at 33.0 µM 3% | [13]; at 1.2 µM 7% | [13]; at 3.7 µM -3% | [13]; at 11.0 µM -5% | [13]; at 33.0 µM 6% | [14]; at 1.2 µM 1% | [14]; at 3.7 µM 2% | [14]; at 11.0 µM 3% | [14]; at 33.0 µM 31% | [15]; [17] -139% | [15]; at 50.0 µM 67.5%
active: [1]; at 100.0 µM 97% | [2]; at 100.0 µM 84% | [3]; at 33.0 µM 72% | [3]; at 100.0 µM 86% | [4]; at 100.0 µM 93% | [5]; [18] 86% | [5]; at 100.0 µM 98% | [6]; at 100.0 µM 97% | [7]; at 100.0 µM 99% | [9]; at 100.0 µM 84% | [11]; at 100.0 µM 93% | [12]; at 100.0 µM 93% | [13]; at 100.0 µM 98% | [14]; at 100.0 µM 97% | [15]; [18] 73%

COc1ccc(/C=C(/C)[N+](=O)[O-])cc1
inactive: [1]; at 1.2 µM 8% | [1]; at 3.7 µM 36% | [2]; at 1.2 µM -28% | [2]; at 3.7 µM -21% | [2]; at 11.0 µM -18% | [3]; at 1.2 µM 57% | [4]; at 1.2 µM -22% | [4]; at 3.7 µM -17% | [4]; at 11.0 µM 0% | [5]; at 1.2 µM -10% | [5]; at 3.7 µM 23% | [5]; [17] 49% | [6]; at 1.2 µM -44% | [6]; at 3.7 µM -51% | [6]; [17] 16% | [6]; at 11.0 µM -34% | [7]; at 1.2 µM -20% | [7]; at 3.7 µM -25% | [7]; at 11.0 µM -24% | [7]; at 33.0 µM 69% | [8]; [17] 28% | [9]; at 1.2 µM -3% | [9]; at 3.7 µM -10% | [9]; at 11.0 µM -9% | [10]; [17] 37% | [10]; at 50.0 µM 60% | [11]; at 1.2 µM -27% | [11]; at 3.7 µM -28% | [11]; [17] 28% | [11]; at 11.0 µM -6% | [12]; at 1.2 µM -5% | [12]; at 3.7 µM -4% | [12]; at 11.0 µM -1% | [12]; at 33.0 µM 59% | [13]; at 1.2 µM -12% | [13]; at 3.7 µM -16% | [13]; at 11.0 µM -2% | [14]; at 1.2 µM 20% | [14]; at 3.7 µM 41% | [14]; at 11.0 µM 42% | [15]; [17] 22% | [16]; at 1.2 µM -14% | [16]; at 3.7 µM -8% | [16]; at 11.0 µM -17% | [16]; at 33.0 µM 42%
active: [1]; at 11.0 µM 81% | [1]; at 33.0 µM 95% | [1]; at 100.0 µM 99% | [2]; at 33.0 µM 72% | [2]; at 100.0 µM 99% | [3]; at 3.7 µM 83% | [3]; at 11.0 µM 94% | [3]; at 33.0 µM 97% | [3]; at 100.0 µM 99% | [4]; at 33.0 µM 80% | [4]; at 100.0 µM 99% | [5]; at 11.0 µM 79% | [5]; at 33.0 µM 94% | [5]; [18] 94% | [5]; at 50.0 µM 80.3% | [5]; at 100.0 µM 99% | [6]; at 33.0 µM 78% | [6]; [18] 98% | [6]; at 50.0 µM 90.3% | [6]; at 100.0 µM 99% | [7]; at 100.0 µM 99% | [8]; [18] 85% | [8]; at 50.0 µM 87.8% | [9]; at 33.0 µM 71% | [9]; at 100.0 µM 99% | [10]; [18] 94% | [11]; at 33.0 µM 93% | [11]; [18] 99% | [11]; at 50.0 µM 90.8% | [11]; at 100.0 µM 98% | [12]; at 100.0 µM 99% | [13]; at 33.0 µM 97% | [13]; at 100.0 µM 99% | [14]; at 33.0 µM 86% | [14]; at 100.0 µM 98% | [15]; [18] 99% | [15]; at 50.0 µM 81.5% | [16]; at 100.0 µM 99%
